Compounds with a hit are over-represented: about 1.2% of the library has one in this group of screens.
Gli-Sufu block = Gli-Sufu pathway antagonism. Sufu-KO-LIGHT fibroblasts, Gli luciferase reporter luminescence. inhibition, % at 5 µM. 0.74% of 340,000 active. AID 588413;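 active = inhibition above about 55%, limit read from the data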;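 also: 0% = DMSO-treated cells and 100% = wells with medium but no cells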
SRC1 inh = inhibitors of human steroid receptor coactivator 1 (SRC1); Q15788; HEK293 GAL4-SRC1 luciferase reporter, luminescence; inhibition, % at 3.6 µM; 0.12% of 360,000 active; AID 588354;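 active = inhibition above the campaign mean plus 3 SD, with each screening campaign given its own cutoff, cut at about 60% in these data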;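 also: 0% = DMSO treated cells and 100% = gossypol at 36 µM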
NCOA3 inh = inhibits human SRC3 coactivator; 0.17% of 360,000 active; inhibition, % at 3.6 µM; Q9Y6Q9; HEK293 GAL4-SRC3 luciferase reporter, luminescence; AID 588352;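 active = inhibition above a per-campaign cutoff, the mean of all compounds plus 3 SD, cut at about 60% in these data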;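 also: 0% = DMSO-treated cells and 100% = gossypol-treated cells at 36 µM; higher means less SRC3-driven luciferase light from the GAL4 reporter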
NR2F2 inh = inhibitors of human COUP-TFII (NR2F2); P24468; HEK293T NGFI-A luciferase reporter, luminescence; inhibition, % at 8.6 µM; 0.7% of 370,000 active; AID 686940;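 active = inhibition above a per-plate cutoff, mean inhibition of test wells between control levels plus 3 SD, cut at about 38% in these data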;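 also: cells cotransfected with COUP-TFII expression vector driving the NGFI-A reporter; 0% = median of COUP-TF2 test wells and 100% = reporter-only cells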
Target sequence (P24468 whole entry, looked up): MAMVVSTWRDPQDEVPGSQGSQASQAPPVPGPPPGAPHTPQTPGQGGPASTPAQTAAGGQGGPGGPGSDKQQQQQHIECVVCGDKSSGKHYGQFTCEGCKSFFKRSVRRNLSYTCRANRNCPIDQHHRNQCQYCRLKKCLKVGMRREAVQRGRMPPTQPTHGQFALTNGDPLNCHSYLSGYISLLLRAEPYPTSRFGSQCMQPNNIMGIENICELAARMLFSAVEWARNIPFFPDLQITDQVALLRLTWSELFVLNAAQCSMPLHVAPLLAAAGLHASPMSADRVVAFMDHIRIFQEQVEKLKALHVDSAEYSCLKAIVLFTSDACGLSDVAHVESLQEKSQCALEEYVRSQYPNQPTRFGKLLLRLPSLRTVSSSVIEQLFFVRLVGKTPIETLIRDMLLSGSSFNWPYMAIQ
NCOA2 inhibitor = human SRC2 (NCOA2) inhibition. HEK293 GAL4-SRC2 luciferase reporter, luminescence. inhibition, % at 9 µM. 0.17% of 370,000 active;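 active = inhibition above the mean inhibition of all tested compounds plus 3 SD, set per campaign, cut at about 52% in these data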;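 also: 0% = DMSO treated cells and 100% = cells given Gossypol at 36 µM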
NR5A2 inv ag = inverse agonists of human LRH-1 (NR5A2); HEK293T StAR-luciferase reporter, LRH-1 transfected, 24 h; 0.13% of 360,000 active; O00482; inhibition, % at 3.6 µM;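 active = inhibition above the mean inhibition of all tested compounds plus 3 SD, cut at about 73% in these data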;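 also: 0% = DMSO wells and 100% = reporter-only cells lacking LRH-1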
Starred values were filed as active, the others as inactive; / = no result given.

SMILES	Gli-Sufu block	SRC1 inh	NCOA3 inh	NR2F2 inh	NCOA2 inhibitor	NR5A2 inv ag
COC(=O)[C@@]12CCCCC=C1N(CCc1ccc(Cl)cc1)C(=O)[C@H]2CC(=O)NCCCCc1ccccc1	/	/	/	-4	12	/
CCn1c2ccccc2c2cc(C=Nn3c(-c4ccccc4C)n[nH]c3=S)ccc21	/	/	/	5	-7	/
c1ccc2c(-c3ccc4nncn4c3)cncc2c1	/	64*	62*	13	55*	39
COc1ccc2c(c1)c(CC(=O)OCC(=O)O)c(C)n2C(=O)c1ccc(Cl)cc1	-18	-20	-20	5	0	11
Cc1nc2scc(C)n2c(=O)c1S(=O)(=O)Nc1ccc(N2CCOCC2)c(Cl)c1	71*	13	1	-6	0	-16
CCn1c(C)cc(C(=O)COC(=O)c2ccccc2[N+](=O)[O-])c1C	87*	93*	93*	/	/	95*
CC(=O)Nc1nonc1-c1nc2ccccc2n1Cc1ccccc1	11	-33	-9	-19	-62	-33
Cc1ccc(NC(=O)c2cc(S(=O)(=O)NCC3CCCO3)ccc2F)cc1 (stereo not drawn)	/	-4	-4	-9	2	-14
CC(C)(C)c1cc(CCC(=O)NNC(=S)NC(=O)c2ccccc2)cc(C(C)(C)C)c1O	59*	-13	-3	/	/	18
CS(=O)(=O)c1ccc(OCCCN2CCC(C(O)(c3ccccc3)c3ccccc3)CC2)cc1	/	/	/	2	1	/
CCN(CC)c1ccc(N)cc1	61*	-7	2	/	/	20
CC[C@@]1(O)C(=O)OCc2c1cc1n(c2=O)Cc2cc3c(CN(C)C)c(O)ccc3nc2-1	61*	22	71*	-5	45	86*
CN1CCc2nc(NC(=O)COc3ccc4ccccc4c3)sc2C1	11	0	13	-9	8	-1
C[C@H]1COc2cc(NCCO)ccc2S(=O)(=O)N1	/	/	/	2	-2	/
CC(=O)CSc1nnc(-c2ccc3c(c2)OCO3)o1	-26	-102	-110	-12	0	-129
CN(C)c1ccc(C=Cc2nccc3ccccc23)cc1	/	-83	-75	3	5	-74
Cc1ccc(S(=O)(=O)NC(CC(C)C)C(=O)NCC(c2ccco2)N2CCCCC2)cc1 (stereo not drawn)	16	65*	72*	/	/	38
Oc1ccc(Nc2nc(N3CCCC3)c3ccccc3n2)cc1	58*	47	52	9	-100	8
Oc1c(Br)cc(Br)cc1/C=N/Nc1ccc(Cl)nn1	90*	5	17	1	-12	-1
CCn1c(SCc2ccc(C(C)(C)C)cc2)nnc1-c1ccc(C(C)(C)C)cc1	/	/	/	9	1	/
COc1ccc(CCNC(=O)c2ccc3c(c2)OCCO3)cc1	-46	-39	-42	-20	-29	-76
Cc1ccc(-c2cc(C(=O)NCCCN3CCOCC3)no2)cc1	38	26	21	18	56*	18
C/C(=N\NC(=O)c1cccc(Br)c1)c1ccccn1	89*	-30	-29	-1	-34	-78
COc1ccc(CCNC(=O)Cn2nc(-c3ccccc3)ccc2=O)cc1	/	/	/	-15	18	/
CC[C@@]1(O)C(=O)OCc2c1cc1n(c2=O)Cc2cc3c(N)cccc3nc2-1	65*	58	73*	12	47	91*
SMILES	Gli-Sufu block	SRC1 inh	NCOA3 inh	NR2F2 inh	NCOA2 inhibitor	NR5A2 inv ag
O=C(/C=C/c1ccc(O)cc1)c1ccc(NC2=C(N3CCCCC3)C(=O)c3ccccc3C2=O)cc1	20	26	42	11	2	76*
Cc1cc(C)nc(SCc2ccc(C(=O)N/N=C/c3cccc(O)c3O)cc2)n1	84*	24	66*	-17	33	-6
CSc1nc(SCC(N)=O)c2c3c(sc2n1)CN(C)CC3	99*	13	4	-1	-12	10
Nc1ccc(N(CCO)CCO)cc1	-11	3	4	-8	-16	-2
Nc1ccccc1-c1nc2ccccc2[nH]c1=O	-5	-67	-46	-38	-34	-76
COc1ccc(C(=O)N/N=C(\C)c2ccccn2)cc1OC	95*	15	19	-45	15	35
C[C@H]1CCC/C=C/[C@@H]2C[C@H](O)C[C@H]2[C@H](O)[C@H](S(=O)c2ccc(O)cc2)CC(=O)O1 (stereo partly drawn)	28	2	63*	51*	-30	79*
COc1ccc(O)c(/C=N/Nc2nc3ccccc3[nH]2)c1	6	-14	13	-27	-34	-11
COc1ccc(CNC(=O)c2c(C)oc3c2C(=O)c2ccccc2C3=O)cc1	64*	13	-13	13	-7	12
COc1ccc2c(c1)[nH]c1c(N3CCSCC3)ncnc12	15	-12	26	19	9	18
COc1ccc(Nc2ncnc3ccc(Br)cc23)cc1OC	-33	61*	47	/	/	10
Cc1cc(/C=C\c2ccc3cc(N(C)C)ccc3[n+]2C)c(C)n1-c1ccccc1	94*	53	77*	/	/	77*
COc1ccc(C2C=C(C)Nc3ncnn32)cc1 (stereo not drawn)	-6	2	7	-17	-36	-15
CC1(C)CC(=O)C=C(c2ccccc2F)C1=O	/	/	/	-18	-1	/
CC(=O)N1CCc2cc(S(=O)(=O)NC(C)c3ccccc3)ccc21 (stereo not drawn)	27	23	15	2	8	-3
CN1NC(=O)c2ccccc2NC1=S	/	/	/	5	-33	/
O=C1[C@@H]2Cc3c([nH]c4ccccc34)C(c3ccc([N+](=O)[O-])cc3)N2C(=O)CN1C1CC1 (stereo partly drawn)	34	75*	69*	26	-8	51
CS/C(=C\[N+](=O)[O-])Nc1ccc(OC(F)(F)F)cc1	-17	21	24	2	22	80*
O=C(/C=C/c1ccco1)Nc1nc(-c2ccc(F)c(F)c2)cs1	58*	/	/	/	/	/
CCCCCCCOC(=O)C[N+](C)(C)CCOC1CC2CCC1(C)C2(C)C (stereo not drawn)	82*	23	39	19	3	29
O=[N+]([O-])c1ccc(O)c(/C=N/Nc2ncnc3c2cnn3-c2ccccc2)c1	58*	0	14	-15	-35	2
COc1ccc(S[C@]2(C(=O)N3CCOCC3)CC(=O)N[C@@H]2c2ccc(OC)cc2)cc1	/	/	/	18	3	/
COC(=O)C1=C(C)N(Cc2ccccc2C(F)(F)F)C(=NCc2cc(OC)c(OC)c(OC)c2)NC1c1cccc(Cl)c1 (stereo not drawn)	/	/	/	-12	-8	/

Screening results from PubChem.
